From PubChem
RN4220 kill: growth inhibition of S. aureus RN4220, primary screen, OD600; 16 h; inhibition, % (concentration not given with the values); 330,000 tested, 0.33% active; in the data active = inhibition above about 85%;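 note: plate controls were untreated cells for no effect and reference antibiotic for full effect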
SSB-PriA inh: inhibitors of Klebsiella pneumoniae PriA binding to SSB C-terminal tail, primary screen, biochemical, AlphaScreen; PriA–SSB C-terminal tail interaction (Klebsiella pneumoniae); 430,000 tested, 0.6% active; inhibition, % at 33 µM; AlphaScreen SSBct-PriA binding, biotinylated peptide; AID 1272365, 2023; in the data active = inhibition mostly above about 37%, no sharp cut-off; inactive = mostly below about 20%;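 note: plate controls were negative control peptide for no effect and reference peptide for full effect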
Sa ugtP lethal: growth inhibition of ugtP-null S. aureus, primary screen, RN4220 ugtP deletion, OD600; 16 h; growth inhibition, % (no concentration beside the values); 330,000 tested, 0.54% active; in the data active = growth inhibition above about 68%;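 note: plate controls were untreated wells for no effect and antibiotic for full effect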
Active calls of the source: *; i = inactive; · = not tested or not shown. Compounds with a hit are over-represented: about 1% of the library has one in this group of screens.

SMILES	RN4220 kill	SSB-PriA inh	Sa ugtP lethal
O=C(NC(=S)Nc1ccccc1N1CCOCC1)c1ccc(Br)cc1	-8	19	94*
Cc1ccc(C(=O)CSc2cccc3cccnc23)c(C)c1	·	17	·
CN(C/C=C/C#CC(C)(C)C)Cc1cccc2ccccc12	·	-14	·
O=[N+]([O-])c1ccc(Sc2cccc3cccnc23)c2cccnc12	-9	28	15
Cc1cc(C(=O)NCCn2ncccc2=O)c(C)o1	·	-4	·
O=C(Cc1csc(NC(=O)Nc2ccc(Cl)cc2)n1)NCCc1c[nH]c2ccccc12	·	52*	·
N#Cc1c(NC(=O)/C=C/c2ccccc2)sc2c1CCC2	·	0	·
CCOc1ccc(NC(=O)CN2CCN(CC)C(=O)C2=O)cc1	·	-21	·
O=C(Cc1ccc(-c2ccccc2)cc1)NC[C@H](O)c1csc2ccccc12	·	-7	·
CS(=O)(=O)c1ccc(CCC(=O)N2CC(n3cc(-c4ccccc4)nn3)C2)cc1	·	-2	·
O=C(c1ccccc1F)n1c2c(c3ccccc31)CCCC2	-12	-12	93*
C(=NNc1nc2ccccc2[nH]1)c1cccc2nccnc12	1	·	-5
COc1ccc(-c2csc(NC(=O)c3ccc(S(C)(=O)=O)cc3)n2)cc1	5	-7	5
O=C(CN1CCCCCCC1)NN=Cc1ccc(F)cc1F	1	-2	8
COc1cnc(-c2ccccn2)nc1OC	·	112*	·
COC(=O)c1cc(OCC(=O)Nc2cccc(Cl)c2C)c2cc(OC)c(OC)cc2n1	·	1	·
Cc1ccc(C2C3=C(CC(C)(C)CC3=O)NC3=C2C(=O)c2ccccc23)cc1 (stereo not drawn)	1	51*	-10
COCCCN1C(=O)C(=O)C(=C(O)c2ccc(S(=O)(=O)N3CCCCC3)cc2)C1c1ccc(OC)cc1 (stereo not drawn)	·	-11	·
O=C(NCCC(CCO)c1ccccc1)c1ccccc1Cl (stereo not drawn)	·	-1	·
O=C(CSCc1ccccc1)N1CCN(C(=O)c2cnn3c2CCCC3)CC1	·	-4	·
O=C(CC12CC3CC(CC(C3)C1)C2)Nc1nc(-c2ccccn2)cs1	·	43	·
O=C(CCl)c1ccc2c(c1)CCN2C(=O)C1CCCCC1	98*	0	99*
CCN(C[C@H]1N[C@@](Cc2ccccc2)(C(=O)OC)[C@H]2C(=O)N(Cc3ccccc3)C(=O)[C@@H]12)C(=O)Nc1ccc(C(F)(F)F)cc1	100*	-3	100*
OCc1ccnc(-c2ccccn2)n1	·	89*	·
CSc1ccc(C(=O)Nc2nc(-c3ccccn3)cs2)cc1[N+](=O)[O-]	·	33	·
SMILES	RN4220 kill	SSB-PriA inh	Sa ugtP lethal
C=CCc1cc(C=O)cc(OC)c1OCc1ccc(Cl)cc1	-4	-61	86*
CC(C)c1cc(=O)[nH]c(-n2nc(C3CC3)cc2NC(=O)c2cc(C3CC3)on2)n1	·	-7	·
NNc1nc(Nc2ccccc2)nc(N2CCCCC2)n1	10	7	-18
COc1cccc(NC(=O)N2CCC(c3ccsc3)CC2)c1OC	·	0	·
COc1ccc(C2CC(c3ccccc3)=NN2C(=O)CCC(=O)O)cc1 (stereo not drawn)	·	-9	·
O=C(NCCn1ccn2nccc12)C1c2ccccc2Oc2ccccc21	·	-13	·
CCOC(=O)c1cn(C2CC2)c2c(F)c(NCCCN(C)C)c(F)cc2c1=O	4	1	7
CCOC(=O)c1c(NC(=O)c2ccn(C)n2)sc2c1CCN(C(C)=O)C2	·	18	·
O=C(Nc1ccc(Nc2ccc(-n3cccn3)nn2)cc1)c1cccc(Br)c1	·	-21	·
CC(=O)c1c(N2CCN(c3cccc(Cl)c3)CC2)nc(=S)n(-c2ccccc2)c1C	71	2	83*
O=C(CC(=O)c1cc(Cl)ccc1O)c1ccccc1	100*	-3	100*
Cc1ccccc1-[n+]1c(-c2ccccc2)cc(-c2ccccc2)cc1-c1ccccc1	100*	-4	101*
CN(CCCS(=O)(=O)[O-])c1ccc(/C=C/c2ccc3ccccc3[n+]2C)cc1	2	8	2
Cc1ccc(-c2cc(-c3ccccc3)cc(-c3ccccc3)[n+]2-c2ccc(C(=O)O)cc2)cc1	5	1	4
O=C(Nc1ccc(-n2nncc2-c2ccco2)cc1)c1cccc(F)c1	-5	-1	-16
COc1ccc(C(=O)C=C(C)Nc2ccc3c(c2)OCO3)cc1	·	8	·
CC(=O)c1ccc2c3c(ccc(-c4ccc5c6c(ccc(C(C)=O)c46)CC5)c13)CC2	·	14	·
Nc1cnc2cccnc2c1	·	-17	·
O=C(NCCC1=CCCCC1)Nc1c[nH]c2ccccc12	·	12	·
C(=NNc1nc2ccccc2[nH]1)c1c[nH]c2ccccc12	15	50*	-18
O=C(N/N=C/c1ccc([N+](=O)[O-])o1)c1ccc(NS(=O)(=O)c2cccs2)cc1	·	i	·
Cc1nc(N2CCC(Cc3ccccc3)CC2)c2c3c(sc2n1)CCCC3	·	-5	·
COc1ccc(CCNC(=O)CN2CC(c3nc(-c4ccco4)no3)C2)cc1OC	·	2	·
COCCN(CC(=O)Oc1ccccc1P(=O)(OC)OC)Cc1ccccc1	3	-4	5
Cc1sc(NC(=O)c2ccccc2)c([C@H](c2cccs2)N2CCN(CCO)CC2)c1C	·	8	·
SMILES	RN4220 kill	SSB-PriA inh	Sa ugtP lethal
CC(C)(C)C(=O)Nc1ccccc1C(=O)NCCCn1ccnc1	1	51*	-7
COc1ccc(/C=C/C(=O)OCC(=O)NC2CCCCC2C)c(OC)c1 (stereo not drawn)	5	-3	87*
O=C(c1ccco1)N(CCCn1ccnc1)c1nc2c(Cl)cccc2s1	·	64	·
CSc1ccc(S(=O)(=O)NCCCn2ccnc2)cc1	2	2	5
COC1CCN(C(=O)c2ccc(Cl)s2)CC1	·	-4	·
Cc1nn(-c2ccccc2)c(Cl)c1C=NNc1ccc(S(=O)(=O)Nc2ccccc2C(=O)O)cc1[N+](=O)[O-]	55	45*	74
COc1ccc(Nc2ccc(OC)cc2)cc1	4	17	6
CCCN1CCCc2cc(CCNC(=O)C(=O)NCCc3ccccc3)ccc21	·	44	·
O=C(Cc1ccc(Cl)cc1)Nc1ncc([N+](=O)[O-])s1	30	-10	15
O=C(Oc1c(CN2CCOCC2)cc(Cl)c2cccnc12)c1ccc(F)cc1	8	88*	-6
O=C(N[C@H](c1cccnc1)C1CCOCC1)c1ccc(F)cc1Cl	·	-10	·
CC(=O)/C(N=Nc1cc2c(c([N+](=O)[O-])c1C)C(C)(C)CC2(C)C)=C(\C)O	-3	·	89*
COCc1nc(-c2ccccn2)n[nH]1	·	68*	·
CCOc1ccc(N/C=C/C(=O)c2ccc(C)cc2)c([N+](=O)[O-])c1	-5	·	1
CCc1ccccc1NS(=O)(=O)c1ccc(SC)cc1	95*	-19	89*
Cc1cc2ncc(CCCNC(=O)c3ccc4nc(C)sc4c3)cn2n1	·	18	·
CN(C)S(=O)(=O)c1ccc(C(=O)Nc2nc3c(F)cc(F)cc3s2)cc1	·	-11	·
